miR122 inh – miR-122 suppressors via Renilla sensor increase, primary screen, cell-based, Huh7 psiCHECK-miR122, Renilla luciferase, single point. 48 h. activation, % at 12.5 µM. 340,000 tested, 0.14% active. AID 623901, 2012;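 active = mean activation of 30% or more, with every replicate also reaching 30%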;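 note: 0% = median of neutral control wells and 100% = median of positive control wells; higher luciferase signal means stronger suppression of miR-122 activity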
The depositor's hits bear a star. Shown is part of a subset that was picked to be rich in hits.

SMILES	miR122 inh
COc1ccc(-c2cc(C3CCN(c4ccc(C(C)=O)cc4[N+](=O)[O-])CC3)[nH]n2)cc1	45*
C[C@@H]1CN([C@@H](C)CO)C(=O)c2cc(-c3ccc(C#N)cc3)cnc2O[C@@H]1CN(C)CC1CCOCC1	7
CN1C(=O)c2cc(NC(=O)Cc3ccccc3)ccc2OC[C@@H]2O[C@H](CC(=O)NC3CCC3)CC[C@@H]21	-125
COc1ccc(NC(=O)c2cccc(S(=O)(=O)Nc3ccc(Br)cc3)c2)cn1	-103
Cc1ccc(NC(=O)CN(C)C(=O)Cn2ncc(Cl)c(Cl)c2=O)cc1	71*
CN(C)CCNc1ncnc2c1sc1nc(N3CCOCC3)c3c(c12)CC(C)(C)SC3	56*
C[C@@H]1CN([C@@H](C)CO)S(=O)(=O)c2ccc(-c3ccc(C(=O)N(C)C)cc3)cc2O[C@@H]1CN(C)C(=O)C1CCOCC1	19
COC(=O)C[C@@H]1CC[C@@H]2[C@@H](COc3ccc(NC(=O)Nc4cccc(C#N)c4)cc3C(=O)N2C)O1	48*
C[C@@H]1CN([C@@H](C)CO)C(=O)c2cc(-c3ccncc3)cnc2O[C@@H]1CN(C)C(=O)c1ccccc1F	1
CCNC(=O)CCC(=O)Nc1cc(Cl)ccc1C	36*
C[C@H](CO)N1C[C@H](C)[C@H](CN(C)Cc2cccc(C(=O)O)c2)Oc2ncc(C#CCc3ccccc3)cc2C1=O	-10
C[C@@H]1CN([C@@H](C)CO)C(=O)c2cc(-c3ccc(F)cc3)cnc2O[C@@H]1CN(C)C(=O)c1cccnc1	3
CCCN(C)C[C@H]1Oc2cc(C#Cc3ccccc3F)ccc2S(=O)(=O)N([C@@H](C)CO)C[C@H]1C	-2
Cc1ccccc1NC(=O)Nc1ccc2c(c1)C(=O)N(C)[C@H]1CC[C@@H](CC(=O)NCC3CC3)O[C@H]1CO2	-218
CCCNC(=O)N(C)C[C@H]1Oc2ncc(C#Cc3ccccc3F)cc2C(=O)N([C@@H](C)CO)C[C@H]1C	7
Cc1ccc(S(=O)(=O)N2CC[C@@H]3[C@@H](CO)Nc4ccc(-c5ccccc5F)cc4[C@@H]32)cc1	-154
CCCC#Cc1ccc2c(c1)O[C@H](CN(C)C(=O)CC)[C@H](C)CN([C@H](C)CO)S2(=O)=O	1
C[C@H](O)C#Cc1ccc2c(c1)O[C@@H](CN(C)C(=O)c1ccncc1)[C@@H](C)CN([C@@H](C)CO)S2(=O)=O	2
C[C@H](CO)N1C[C@H](C)[C@H](CN(C)Cc2cccnc2)Oc2cc(C#C[C@@H](C)O)ccc2S1(=O)=O	7
CCC(=O)N(C)C[C@H]1Oc2ncc(C#C[C@H](C)O)cc2C(=O)N([C@@H](C)CO)C[C@H]1C	1
CO[C@H]1CN(C)C(=O)c2cc(NS(=O)(=O)CC(F)(F)F)ccc2OC[C@@H](C)N(C)C[C@H]1C	1
C/C=C/c1cnc2c(c1)C(=O)N([C@@H](C)CO)C[C@H](C)[C@H](CN(C)C(=O)Nc1ccccc1F)O2	2
CCOc1cc(NC(=O)c2ccccn2)c(OCC)cc1NC(=O)c1ccc(Cl)cc1	34*
C[C@@H]1CN([C@@H](C)CO)C(=O)c2cc(-c3cccc(F)c3)cnc2O[C@H]1CN(C)C(=O)c1cccc(F)c1	4
C[C@@H]1CN([C@H](C)CO)C(=O)Cc2cc(NC(=O)Nc3cccc4ccccc34)ccc2O[C@@H]1CN(C)C(=O)Nc1cccc2ccccc12	-99
SMILES	miR122 inh
COc1ccc(-c2cnc3c(c2)C(=O)N([C@H](C)CO)C[C@@H](C)[C@@H](CN(C)Cc2ccccn2)O3)cc1	1
Cc1ccc(S(=O)(=O)NCC[C@@H]2CC[C@@H](NC(=O)c3cnccn3)[C@H](CO)O2)cc1	-101
COCC#Cc1cnc2c(c1)C(=O)N([C@H](C)CO)C[C@@H](C)[C@@H](CN(C)C(=O)Cc1ccccc1)O2	1
C[C@H](CO)N1C[C@H](C)[C@H](CN(C)Cc2ccc(C(=O)Nc3ccccc3N)cc2)Oc2ccc(NS(=O)(=O)c3ccc(F)cc3)cc2CC1=O	-162
Cc1ccc(-c2nc(C(Cl)Cl)c3ccccc3n2)cc1	61*
CC(C)C#Cc1ccc2c(c1)O[C@H](CN(C)C(=O)CN(C)C)[C@@H](C)CN([C@@H](C)CO)S2(=O)=O	-12
CCC(=O)N(C)C[C@@H]1Oc2cc(-c3cccnc3)ccc2S(=O)(=O)N([C@@H](C)CO)C[C@@H]1C	1
CN(Cc1ccccc1)S(=O)(=O)c1ccc(NC(=S)NC(=O)C2CCCC2)cc1	-124
COCC(=O)N1[C@H](CO)[C@H](c2ccccc2)[C@@H]1CNC(=O)c1ccccn1	-108
O=C(c1cccc(F)c1)N1C[C@H]2[C@@H](c3ccccc31)[C@@H](CO)N2C(=O)c1ccc(F)cc1	-192
Cc1ccc(C2CC(C(F)(F)F)n3nc(C(=O)NCc4ccco4)cc3N2)cc1 (stereo not given)	41*
C[C@H](CO)N1C[C@H](C)[C@H](CN(C)CC2CCOCC2)Oc2ncc(C#Cc3ccc(F)cc3)cc2C1=O	6
CC(C)C#Cc1cnc2c(c1)C(=O)N([C@H](C)CO)C[C@@H](C)[C@H](CN(C)C(=O)c1ccccc1)O2	1
O=C(Nc1ccccc1)c1cc([N+](=O)[O-])ccc1NC1CCCCC1	-123
Cc1sc(NC(=O)c2ccccc2)c(C(c2ccc(Cl)cc2)N2CCN(CCO)CC2)c1C (stereo not given)	-95
Cc1cc(C(=O)Nc2cccc3c2O[C@H](CN(C)Cc2ccc(C(F)(F)F)cc2)[C@@H](C)CN([C@H](C)CO)C3=O)n(C)n1	-276
C[C@@H]1CN([C@H](C)CO)S(=O)(=O)c2ccc(-c3cccnc3)cc2O[C@H]1CN(C)Cc1ccccn1	4
C[C@H](CO)N1C[C@H](C)[C@H](CN(C)S(=O)(=O)c2ccc(F)cc2)Oc2ncc(/C=C/c3ccccc3)cc2C1=O	7
C[C@@H]1CN([C@@H](C)CO)S(=O)(=O)c2ccc(C#Cc3ccccn3)cc2O[C@@H]1CN(C)Cc1ccc(F)cc1	-3
C[C@@H]1CN([C@H](C)CO)C(=O)c2cc(/C=C/c3ccccc3)cnc2O[C@@H]1CN(C)S(=O)(=O)c1ccc(F)cc1	8
COCC#Cc1cnc2c(c1)C(=O)N([C@@H](C)CO)C[C@H](C)[C@@H](CN(C)C(=O)Nc1ccc(OC)cc1)O2	4
C[C@H]1CN([C@@H](C)CO)C(=O)c2cc(C#CC3(O)CCCC3)cnc2O[C@@H]1CN(C)S(C)(=O)=O	2
C[C@@H]1CN([C@@H](C)CO)C(=O)c2cc(/C=C/c3ccccc3)cnc2O[C@H]1CN(C)S(=O)(=O)c1ccc(F)cc1	3
CO[C@H]1CN(C)C(=O)c2ccc(NS(=O)(=O)c3ccc(C)cc3)cc2OC[C@H](C)N(C)C[C@H]1C	5
C[C@H](CO)N1C[C@H](C)[C@H](CN(C)C(=O)c2ccccc2F)Oc2ncc(-c3ccncc3)cc2C1=O	8
O=C(NNS(=O)(=O)c1ccc(Cl)cc1)c1cccs1	-116
C/C(=N\NC(=O)C(C)Oc1ccc([N+](=O)[O-])cc1)c1ccccn1 (stereo not given)	32*
C/C=C/c1ccc2c(c1)O[C@@H](CN(C)C(=O)c1ccc3c(c1)OCO3)[C@@H](C)CN([C@@H](C)CO)S2(=O)=O	-1
C[C@@H]1CN([C@H](C)CO)S(=O)(=O)c2ccc(C#CCC3CCCC3)cc2O[C@@H]1CN(C)C(=O)c1ccccn1	-14
